Reference: PubChem BioAssay AID492996 (Johns Hopkins Ion Channel Center, 2010)
Results with a measured potency or affinity are listed apart. The source made the active and inactive calls.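 How the source made its calls: active means peak inhibition of the TRPC4 channel signal over 30% at some dose, with a fitted dose response curve; inactive means no inhibition or no dose response curve.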

These molecules were tested against Short transient receptor potential channel 4 (Mus musculus) (UniProt Q9QUQ5) (assay: TRPC4 inhibition under acetylcholine activation, SAR follow-up, cell-based, acetylcholine stimulus, HEK293 TRPC4, Fluo-4 (AID 492996)). Conditions: HEK293 TRPC4 cells, ACh-evoked Fluo-4 calcium flux; series mostly up to 20 µM.
Short transient receptor potential channel 4 (Mus musculus), sequence (Q9QUQ5 whole entry, looked up): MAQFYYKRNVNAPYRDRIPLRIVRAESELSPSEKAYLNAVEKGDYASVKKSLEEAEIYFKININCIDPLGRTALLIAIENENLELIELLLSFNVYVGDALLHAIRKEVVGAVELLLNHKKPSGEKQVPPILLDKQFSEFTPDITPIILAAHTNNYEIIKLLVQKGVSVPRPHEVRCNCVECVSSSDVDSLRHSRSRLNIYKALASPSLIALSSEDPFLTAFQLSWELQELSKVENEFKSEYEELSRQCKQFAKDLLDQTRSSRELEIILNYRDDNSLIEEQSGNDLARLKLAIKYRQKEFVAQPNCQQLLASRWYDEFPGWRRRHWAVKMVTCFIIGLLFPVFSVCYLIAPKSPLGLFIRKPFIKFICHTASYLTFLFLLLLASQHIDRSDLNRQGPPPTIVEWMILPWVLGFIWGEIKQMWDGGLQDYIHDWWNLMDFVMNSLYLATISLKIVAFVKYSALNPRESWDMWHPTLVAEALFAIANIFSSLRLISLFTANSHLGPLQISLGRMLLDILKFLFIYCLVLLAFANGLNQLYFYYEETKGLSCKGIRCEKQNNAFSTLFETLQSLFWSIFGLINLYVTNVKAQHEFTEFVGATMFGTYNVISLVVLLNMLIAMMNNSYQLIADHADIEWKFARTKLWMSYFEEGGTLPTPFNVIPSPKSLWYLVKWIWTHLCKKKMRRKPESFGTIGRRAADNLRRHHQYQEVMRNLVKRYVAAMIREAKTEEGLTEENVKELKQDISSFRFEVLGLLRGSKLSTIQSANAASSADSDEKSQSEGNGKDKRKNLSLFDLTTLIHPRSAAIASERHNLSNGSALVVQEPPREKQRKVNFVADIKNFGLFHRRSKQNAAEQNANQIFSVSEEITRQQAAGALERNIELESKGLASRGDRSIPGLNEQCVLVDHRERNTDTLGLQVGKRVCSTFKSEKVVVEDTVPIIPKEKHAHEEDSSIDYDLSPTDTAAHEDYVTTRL
Cc1ccc2nc(N3CCCCCC3)cc(C)c2c1 was tested, and the outcome was “inactive”.
With Cc1cc(N2CCCCCC2)nc2c(C)cccc12 the outcome was “inactive”.
In the case of COc1ccc(N2CCN(c3cc(C)c4ccccc4n3)CC2)cc1, the outcome is reported as “inactive”.
For Cc1cc(N2CCCC(O)C2)nc2ccccc12 (stereo unspecified), the outcome was “inactive”.
In the case of Cc1cc(N2CCOc3ccccc32)nc2ccccc12, the outcome is reported as “inactive”.
For Cc1cc(N2CCC(N3CCOCC3)CC2)nc2ccccc12, the outcome was “inactive”.
For COc1ccccc1N1CCN(c2cc(C)c3ccccc3n2)CC1, the outcome was “inactive”.
Cc1cc(N(C)CCN(C)C)nc2ccccc12 was tested, and the outcome was “inactive”.
With FC(F)(F)c1cc(N2CCCCCC2)nc2ccccc12 the outcome was “inactive”.
With CCc1ccc2nc(N3CCCCCC3)cc(C)c2c1 the outcome was “inactive”.
For Cc1cc(N2CCOCC2)nc2ccccc12, the outcome was “inactive”.
In the case of Cc1ccnc(N2CCCCCC2)n1, the outcome is reported as “inactive”.
With Cc1cc(N2CCN(c3ncccn3)CC2)nc2ccccc12 the outcome was “inactive”.
With CCN(CC)c1cc(C)c2ccccc2n1 the outcome was “inactive”.
In the case of c1ccc(-c2cc(N3CCCCCC3)nc3ccccc23)cc1, the outcome is reported as “inactive”.
In the case of Cc1cc(N2CCCCCC2)nc2ccc(F)cc12, the outcome is reported as “inactive”.
Cc1cc(N2CC(C)CC(C)C2)nc2ccccc12 (stereo unspecified) was tested, and the outcome was “inactive”.
COCCN(C)c1cc(C)c2ccccc2n1 was tested, and the outcome was “inactive”.
Cc1cc(N2CCN(CC3CCCO3)CC2)nc2ccccc12 (stereo unspecified) was tested, and the outcome was “inactive”.
For Cc1ccnc(N2CCCCCC2)c1, the outcome was “inactive”.
With Cc1cc(N2CCN(c3ccccc3C#N)CC2)nc2ccccc12 the outcome was “inactive”.
